Experimental data reported in PubChem BioAssay (NCI).
About 79,000 compounds went through this panel and 15% of them were active in at least one assay; those are over-represented in the sample as a whole. A number with no mark means an inactive call. Activity calls are given as the source filed them. Rule as the data show it: active = growth inhibition above about 70%; inactive = the rest.

Assay: NCI Yeast Anticancer Drug Screen. Data for the mec2-1 strain (AID 157)
Conditions: S. cerevisiae mec2-1 strain, at 50.0 µM, stronger effect = higher value
Outline: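 Vehicle-treated cultures served as reference for growth inhibition of compound-exposed mec2-1 yeast.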

Structure (SMILES)	growth inhibition
Cn1ncc2c(NCCc3ccccc3)nc(Cl)nc21	-18.3%
Cn1c(-c2ccccc2)c2c(=O)oc3ccccc3c2c1-c1ccccc1	8.8%
O=C(NC1CCCCC1Cl)C1CCCCC1 (configuration not stated)	18.6%
O=C1OC(c2ccc([N+](=O)[O-])cc2)=N/C1=C\c1ccccc1	4.5%
CC1=CC(=O)C2C(C)(C)CCCC2(C)C1(O)CCc1ccoc1 (configuration not stated)	88% (active)
CN(CC1CCCCC1=O)CC1CCCCC1=O (configuration not stated)	10.2%
N#CCc1ccccc1S(=O)(=O)O	-0.75%
NC(=O)C(=CNC(=S)Nc1cccc(C(F)(F)F)c1)C(N)=O	-44.5%
CCSC(OC(C)=O)C(Nc1ccc([N+](=O)[O-])cc1[N+](=O)[O-])C(OC(C)=O)C(OC(C)=O)C(COC(C)=O)OC(C)=O (configuration not stated)	10.8%
CCOC(CN(C(C)C)C(C)C)OCC	-16.8%
CCOC(=O)N(c1ccccc1)c1ccccc1	-18.8%
COc1ccc(/C(C)=N/[O-])cc1CS[n+]1ccccc1	27.7%
COc1ccc2c(c1)C=C(C(C)(C)C)NS2(=O)=O	-22.6%
O=C(Nc1ccc(CCc2ccc(NC(=O)C34CC5CC(CC(C5)C3)C4)cc2)cc1)C12CC3CC(CC(C3)C1)C2	-6.55%
CC(C)OC(=O)Oc1ccc(Cl)cc1	-13.1%
Cc1ccc(/C(O)=C/C(=O)C(=O)NC23CC4CC(CC(C4)C2)C3)cc1	15.3%
COC(=O)c1cc2ccccc2n1C	-45.6%
